Data reported in PubChem BioAssay AID372 (MTDP, 2006).
About 770 (0.77%) of roughly 100,000 compounds were called active. The sample as a whole holds a higher share of actives than the screen did. Values without a mark were called inactive. No stated cut-off is given here; in the data, active means inhibition above about 50%; inactive means the rest.

The compounds below were run against Gag-Pol polyprotein (Human immunodeficiency virus type 1 group M subtype B (isolate HXB2)) (UniProt P04585) (assay: RNase H inhibition, HIV 1 Gag Pol polyprotein, FRET biochemical assay, screening (AID 372)). Settings: HIV-1 RT RNase H, FRET RNA/DNA substrate fluorescence; at 10 µM; active compounds read high.
In the case of Cc1cc2ncn(S(=O)(=O)c3cc([N+](=O)[O-])ccc3Cl)c2cc1C, the inhibition is reported as 57% (active). COc1ccc2oc(=O)c(-c3csc(Nc4ccccc4Br)n3)cc2c1 gave an inhibition of 8%. For COc1cc(C=O)ccc1OCCOc1cccc(C)c1C, the inhibition was 12%. Cc1sc(NC(=O)c2ccc(Br)o2)c(C#N)c1C gave an inhibition of 4%. With COc1ccc(C(=O)Nc2ccc(NC(=O)c3ccc(OC)cc3)cc2)cc1 the inhibition was 16%. With O=C(/C(=C\c1ccc([N+](=O)[O-])cc1)n1cncn1)c1ccc(Cl)cc1Cl the inhibition was 16%. COc1cc(/C=C/C(=O)c2c(-c3ccccc3)c3cc(Cl)ccc3[nH]c2=O)cc(Br)c1OC was tested, and the inhibition was 26%. O=C(O)c1ccc(N/N=C/c2c(Cl)ccc(Cl)c2Cl)cc1 was tested, and the inhibition was 51% (active). CCOC(=O)c1c(C)oc2c(F)c(F)c(F)c(F)c12 showed an inhibition of 22%. With Oc1ccc(C=Nc2ccc(O)cc2)cc1 the inhibition was 4%. Compound COc1cccc(OCCCCOc2ccc(Cl)cc2C)c1 has an inhibition of 29%. O=C(Nc1ccc(-c2nc3cc(Cl)cc(Cl)c3o2)cc1)c1ccc2c(c1)OCCO2 was tested, and the inhibition was 58% (active). C(=N/Nc1nc2ccccc2o1)/c1ccc(N2CCOCC2)cc1 gave an inhibition of 20%. Work on Cc1ccc(C(=O)Nc2ccc3nn(-c4ccc(F)cc4)nc3c2)cc1[N+](=O)[O-] yielded an inhibition of 40%. With Cc1cc(=O)oc2cc(OCC(=O)c3ccc(Cl)cc3)ccc12 the inhibition was 19%. NC(=O)c1ccccc1NC(=O)c1sc2ccccc2c1Cl showed an inhibition of 0%. Work on CCOc1ccccc1C=Nn1c(-c2ccc(Cl)cc2Cl)n[nH]c1=S yielded an inhibition of 15%. With Cc1c(-c2ccc(/C=N/N=C3/NC(=O)CS3)o2)ccc([N+](=O)[O-])c1C the inhibition was 45%. Cc1cccc(C(=O)NCC(O)c2ccccc2)c1 (centres undefined) showed an inhibition of 11%. O=C1/C(=C\c2ccc(O)c(O)c2)SC(=S)N1c1cccc2ccccc12 was tested, and the inhibition was 72% (active). COc1ccc(/C=C2/SC(=O)N(CNc3ccc(Br)cc3C)C2=O)cc1 showed an inhibition of 7%. N#C/C(=C/c1cn(-c2ccccc2)nc1-c1cc2ccccc2oc1=O)C(N)=O gave an inhibition of 8%. With O=C(N/N=C/c1ccccc1[N+](=O)[O-])c1ccc(O)c(O)c1 the inhibition was 51% (active). Compound COc1ccc(/C=C/c2nc3sc4c(c3c(=O)o2)CCCC4)cc1 has an inhibition of 14%. For Cc1ccc(NC(=O)c2c(NC(=O)C(F)(F)F)sc3c2CCCCC3)c(C)c1, the inhibition was 23%. For COc1ccc(/C=N/n2nnnc2N)cc1Br, the inhibition was 30%. Work on Oc1c(Cl)cc(Cl)cc1/C=N/N=C/c1cc(Cl)cc(Cl)c1O yielded an inhibition of 15%. Compound COc1ccc(I)cc1S(=O)(=O)Oc1cccc2ccc(C)nc12 has an inhibition of 25%. COc1ccc(C(=O)Nc2cccc(/C=C/C(=O)c3ccccc3)c2)cc1OC gave an inhibition of 3%. For COc1ccc(C2/C(=C(/O)c3ccccc3)C(=O)C(=O)N2c2ccc(C)cc2)cc1 (centres undefined), the inhibition was 7%. CCOC(=O)c1c(NC(C)=O)sc2c1CCc1ccccc1-2 gave an inhibition of 1%. For O=C(NC(=S)Nc1ccc(Cl)c(-c2nc3cc(Cl)ccc3o2)c1)c1ccc(F)cc1, the inhibition was 53% (active). COc1ccccc1C(=O)NC(=S)Nc1cc([N+](=O)[O-])ccc1Cl showed an inhibition of 6%. For COc1ccc(OCCOc2cccc(/C=C3\SC(=S)NC3=O)c2)cc1, the inhibition was 18%. CCCN1C(=O)/C(=C\c2cccc(Cl)c2)SC1=S was tested, and the inhibition was 19%. For Cc1cc(C)c2oc(-c3ccc(C)c(NC(=O)COc4cccc(C)c4C)c3)nc2c1, the inhibition was 0%. In the case of CCC(=S)/C=C1\Sc2ccc(OC)cc2N1CCCS(=O)(=O)O, the inhibition is reported as 11%. In the case of O=C(COC(=O)c1ccc2c(c1)OCCO2)c1ccc(Br)cc1, the inhibition is reported as 0%. In the case of O=C(NCc1ccc(Cl)cc1)c1ccco1, the inhibition is reported as 0%. For O=C1NC(=S)S/C1=C/c1ccc(Cl)cc1, the inhibition was 10%. Cc1ccc(/C=C2\C(=O)NC(=S)N(c3ccc(Br)cc3C)C2=O)o1 showed an inhibition of 24%. Work on COc1ccc(Br)cc1CNC12CC3CC(CC(C3)C1)C2 yielded an inhibition of 6%. For N#C/C(=C\c1cccc(Br)c1)c1nc(-c2cccc([N+](=O)[O-])c2)cs1, the inhibition was 22%. CC1=C(C(=O)OC2CCCCCC2)C(c2ccccc2I)NC(=O)N1C (centres undefined) was tested, and the inhibition was 52% (active). O=C(Nc1cccc2ccccc12)c1ccccc1[N+](=O)[O-] gave an inhibition of 5%. For CCOc1ccc(N2C(=O)NC(=O)/C(=C\c3ccccc3OC)C2=O)cc1, the inhibition was 5%. For O=c1/c(=C/c2ccc(-c3ccccc3Cl)o2)sc2nc3ccccc3n12, the inhibition was 3%. In the case of Cc1ccc(C(=O)NC(=S)Nc2c(C)cccc2C)cc1, the inhibition is reported as 53% (active). With O=C(CCc1ccccc1)Nc1sc2c(c1C(=O)O)CCCC2 the inhibition was 4%. Cc1ccccc1N=Cc1c(O)n(Cc2ccccc2)c(=O)[nH]c1=O was tested, and the inhibition was 57% (active). OCCNCCCOc1cc(Cl)ccc1Cl gave an inhibition of 8%. With O=C(Nc1ccc2oc(-c3ccc(Cl)c(Cl)c3)nc2c1)c1ccc(F)cc1 the inhibition was 60% (active). With Cc1cc(Cl)ccc1OC(=O)c1ccc(Cl)cc1 the inhibition was 51% (active). In the case of Cc1cc(/C=C2\NC(=O)NC2=O)c(C)n1-c1cccc([N+](=O)[O-])c1, the inhibition is reported as 29%. CS(=O)(=O)N(Cc1ccc(Cl)cc1)c1ccc(C(=O)N2CCCC2)cc1 was tested, and the inhibition was 57% (active). For COc1ccc(/C=C\C(=O)Nc2ccc3oc(-c4cccnc4)nc3c2)cc1, the inhibition was 7%. CC(C)C1=CC(=NS(=O)(=O)c2ccc(Cl)cc2)C=C(C(C)C)C1=O gave an inhibition of 5%. Cc1cc(/C=C2\C(=O)NC(=O)N(c3ccc(Br)cc3)C2=O)c(C)n1-c1cccnc1 was tested, and the inhibition was 2%. For CCOc1cc(C(=S)N2CCOCC2)cc(Br)c1O, the inhibition was 13%. Work on COc1cc(C=C2C(=O)NC(=O)NC2=O)ccc1OCc1c(C)ccc2ccccc12 yielded an inhibition of 31%. C=CCn1c(=O)c(C(=O)NCCCO)c(O)c2ccccc21 was tested, and the inhibition was 11%. Cc1cccc(-c2nc3cc(NC(=O)c4sc5ccccc5c4Cl)ccc3o2)c1 showed an inhibition of 37%. Compound Cc1ccc(N=C2NC(=O)/C(=C/c3ccc(-c4ccc(Cl)c([N+](=O)[O-])c4)o3)S2)cc1Cl has an inhibition of 31%. In the case of CCc1ccccc1NC(=O)C(=O)NCCCOC, the inhibition is reported as 14%. For Cc1cc2nc(-c3ccc(C)c(NC(=O)c4cccc([N+](=O)[O-])c4)c3)oc2cc1C, the inhibition was 15%. For COc1ccc(/C=N/OCC(=O)N2CCN(C(c3ccccc3)c3ccccc3)CC2)cc1OC, the inhibition was 45%. O=C(O)C1CCCCC1C(=O)NCc1ccccc1 (centres undefined) showed an inhibition of 0%. For Nc1cccc(-c2nc3cc(Cl)cc(Cl)c3o2)c1, the inhibition was 55% (active). In the case of N=C1S/C(=C\c2ccc(-c3ccccc3F)o2)C(=O)N1c1ccc2c(c1)OCO2, the inhibition is reported as 30%. In the case of O=C(NN1C(=O)/C(=C/c2ccc(O)c(O)c2)SC1=S)c1ccc(Br)cc1, the inhibition is reported as 58% (active). O=c1nc(/C=C/c2ccc(-c3ccc(Cl)c([N+](=O)[O-])c3)o2)cc(C(F)(F)F)[nH]1 was tested, and the inhibition was 54% (active). O=C(COc1ccc(Cl)cc1Cl)Nc1ccc(-c2ccccc2)cc1 showed an inhibition of 7%. With CCOc1nc(Nc2ccc(Cl)cc2)nc(N2CCCCC2)n1 the inhibition was 9%. COCCCNC(=O)CN(c1ccc(Cl)cc1)S(=O)(=O)c1ccccc1 showed an inhibition of 0%. O=C(/C=C\c1ccc(-c2cc(Cl)ccc2Cl)o1)c1ccccc1 was tested, and the inhibition was 40%. Compound COc1ccc(/C(N)=N/OC(=O)/C=C/c2ccccc2)cc1 has an inhibition of 15%. For CCc1c(C)sc(NC(=O)C2CCCCC2C(=O)O)c1C(N)=O (centres undefined), the inhibition was 48%. Compound CCn1c(NC(=O)c2ccc(Cl)cc2)nc2ccccc21 has an inhibition of 4%. In the case of Cc1cc(/C=C2/SC(=S)NC2=O)c(C)n1-c1ccccc1, the inhibition is reported as 19%. COc1cccc(C2/C(=C(\O)c3ccc(Cl)cc3)C(=O)C(=O)N2CCCCCC(=O)O)c1 (centres undefined) was tested, and the inhibition was 16%. With Cc1ccc(N(CC(=O)O)S(=O)(=O)c2ccccc2)cc1Cl the inhibition was 4%. CCOc1ccccc1N(CC(=O)N/N=C(\C)c1cccc(NC(=O)c2ccccc2)c1)S(=O)(=O)c1ccccc1 gave an inhibition of 5%. CCc1nnc(NC(=O)CCCOc2ccc(Cl)cc2Cl)s1 gave an inhibition of 1%. CCOc1ccc(N2C(=O)NC(=O)/C(=C\c3ccc(I)o3)C2=O)cc1 showed an inhibition of 5%. Compound Cc1nc2sccn2c1-c1csc(Nc2ccc(O)cc2)n1 has an inhibition of 12%. Compound O=C(NC(=S)Nc1cc([N+](=O)[O-])ccc1F)c1cccc(I)c1 has an inhibition of 4%. COc1ccc(S(=O)(=O)N(Cc2ccccc2)c2ccccc2C(=O)NC(C)c2ccccc2)cc1 (centres undefined) showed an inhibition of 26%. In the case of Cc1ccc(N=C2NC(=O)/C(=C\c3ccc(C)o3)S2)cc1, the inhibition is reported as 52% (active). COc1ccc(OCCOCCOc2c(OC)cccc2OC)cc1 was tested, and the inhibition was 11%. Cc1ccc(N[C@H]2OC[C@H](O)[C@H](O)[C@H]2O)cc1[N+](=O)[O-] was tested, and the inhibition was 6%. With CC(=O)N(C1=C(N(C)C)C(=O)c2ccccc2C1=O)c1ccc(Br)cc1 the inhibition was 1%. With CCOC(=O)c1ccc(NC(=O)Cc2ccccc2OC)cc1 the inhibition was 8%. CC(C)c1ccc(/C=C/C(=O)Nn2cnnc2)cc1 gave an inhibition of 0%. Cc1ccc(-c2nc3cc(Cl)cc(Cl)c3o2)cc1NC(=O)c1ccc2c(c1)OCCO2 showed an inhibition of 24%. N#C/C(=C/c1ccc(Cl)cc1)C(=O)Nc1cccc(Br)c1 gave an inhibition of 15%. N#C/C(=C/c1ccc(Cl)cc1)C(=O)Nc1ccc(Cl)cc1 showed an inhibition of 3%. Cc1cccc(-n2c(C)cc(/C=C3/SC(=S)NC3=O)c2C)c1 was tested, and the inhibition was 56% (active). With COc1ccc2oc(=O)c(-c3csc(NC(=O)/C=C\C(=O)O)n3)cc2c1 the inhibition was 3%. Compound Cc1ccc(/C=C2\SC(=S)N(CCc3ccccc3)C2=O)cc1 has an inhibition of 3%.
